# Screening results: PubChem, National Center for Advancing Translational Sciences (NCATS)
# Sampled rows, rich in hits. Any-hit rate of the full collection: about 19%.
# VP16 counter: VP16 counterscreen qHTS for inhibitors of ROR gamma transcriptional activity | Drosophila S2 Gal4-VP16 UAS-luciferase, luminescence, 20 h | Potency, µM (top dose mostly 53.6 µM), for inactives: at the highest dose activity, negative = inhibition, usual class: inhibitors | 310,000 tested, 3.5% active | AID 2546, 2010;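 further: Gal4-VP16 expression switched on by copper sulfate through the metallothionein promoter; nearly all actives have a fitted effect of over 50% in size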
# TDP1 block: qHTS Assay for Inhibitors of Tyrosyl-DNA Phosphodiesterase (TDP1). Potency, µM (titrated, usually from 130 µM), inactives show at the top dose activity change, negative = inhibition, most hits filed as inhibitors. Tyrosyl-DNA phosphodiesterase 1 (Homo sapiens), Q9NUW8. AID 485290, 2010. recombinant TDP1, AlphaScreen DNA substrate cleavage. 350,000 tested, 0.28% active; further: nearly all actives have a fitted effect of over 40% in size
#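 Recombinant human Tdp1 (E. coli-expressed, 1 nM final) preincubated with compounds 15 min at room temperature, then 5'-biotin/3'-phosphotyrosine-FITC DNA substrate (15 nM final) added for 5 min. AlphaScreen beads (10 ug/ml final) added 10 min; cleavage lowers signal.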
# TDP1 cell CPT: qHTS for Inhibitors of human tyrosyl-DNA phosphodiesterase 1 (TDP1): qHTS in cells in presence of CPT | 420,000 tested, 12% active | chicken DT40 Tdp1-/-;hTDP1 cells + 20 nM CPT, ATP luminescence, 48 h | Potency, µM (highest dose often 46.2 µM), inactives show at the top dose activity change, negative = growth inhibition, most hits filed as inhibitors; further: nearly all actives have a fitted effect of over 55% in size
#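 Chicken DT40 Tdp1-/- cells stably complemented with human TDP1 were seeded at 400 cells/well in medium containing 20 nM camptothecin, exposed to pin-transferred compounds, and grown at 37 °C for at least 48 hr. Viability was read as ATP luminescence.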
# RORgamma inh: qHTS for inhibitors of ROR gamma transcriptional activity. Nuclear receptor ROR-gamma (Mus musculus), P51450. Drosophila S2 Gal4-RORgamma UAS-luciferase reporter, 20 h. Potency, µM (series often up to 53.6 µM), without a hit: at the top dose activity change, negative = inhibition, most hits filed as inhibitors. 310,000 tested, 5.4% active. AID 2551, 2010; further: nearly all actives have a fitted effect of over 60% in size
# Target sequence (P51450 whole entry, looked up, the tested form may be a part): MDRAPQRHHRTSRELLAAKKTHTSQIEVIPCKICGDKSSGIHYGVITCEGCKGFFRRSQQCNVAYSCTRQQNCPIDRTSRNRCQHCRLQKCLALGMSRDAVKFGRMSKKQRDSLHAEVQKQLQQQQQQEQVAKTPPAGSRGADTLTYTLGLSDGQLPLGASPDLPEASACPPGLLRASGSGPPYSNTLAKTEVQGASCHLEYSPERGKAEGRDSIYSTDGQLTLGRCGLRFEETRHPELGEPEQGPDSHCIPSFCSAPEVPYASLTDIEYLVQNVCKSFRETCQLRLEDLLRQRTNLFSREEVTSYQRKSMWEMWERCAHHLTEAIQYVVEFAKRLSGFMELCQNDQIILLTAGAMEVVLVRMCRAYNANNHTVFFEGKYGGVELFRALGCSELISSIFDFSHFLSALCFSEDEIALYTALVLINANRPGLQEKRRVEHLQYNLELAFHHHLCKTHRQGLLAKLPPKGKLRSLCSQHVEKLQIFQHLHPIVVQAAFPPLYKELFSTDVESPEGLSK
#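 ROR gamma transcriptional activity was tracked as Gal4-UAS luciferase output in stably transfected Drosophila Schneider cells, with compound added 1 hr before 700 uM copper sulfate induction and a 20 hr ambient-temperature incubation.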
# DT40 TDP1 no CPT: qHTS for Inhibitors of human tyrosyl-DNA phosphodiesterase 1 (TDP1): qHTS in cells in absence of CPT | DT40 Tdp1-/- hTDP1 cells, no CPT, ATP luminescence, 48 h | Potency, µM (highest dose often 46.2 µM), inactives show top-dose activity change, negative = growth inhibition, actives largely listed as inhibitors | 420,000 tested, 15% active | AID 686978, 2013; further: nearly all actives have a fitted effect of over 55% in size
#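 Cells were dispensed at 400 per well, compounds added by pin tool, plates incubated ≥48 hr at 37 °C, then CellTiter-Glo added for 30 min at room temperature before luminescence reading. Line: DT40 Tdp1-/- complemented with hTDP1; camptothecin omitted.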
# Numbers without * were called inactive; ? = inconclusive; · = no result given; [ ] = dose if it differs, or a comment. The call rests on the fitted dose curve; in most records, active means well fitted curve in the direction sought with a large enough effect; inconclusive means small, poorly fitted or top-dose-only effect, or another doubt; inactive means no such curve, though single readings can be large; an effect the other way counts as inactive or inconclusive. On the % scale 0 is the no-effect control and ±100 the full control effect; potency means the concentration at half of the fitted maximal effect.
SMILES,VP16 counter,TDP1 block,TDP1 cell CPT,RORgamma inh,DT40 TDP1 no CPT
O=C(COC(=O)C1CC(=O)N(Cc2ccccc2)C1)Nc1ccccc1F (stereo not given),0%,·,5%,11%,-2%
CCCn1c(SC(C)C(=O)NC2CC2)nnc1-c1ccncc1 (stereo not given),·,0%,-11%,·,18%
O=C(C1CC1)N1CCN(c2ccc(F)cc2)CC1,1%,·,6%,5%,1%
Cc1ccc(OCC(=O)NC2CC(C)(C)NC(C)(C)C2)c(C)c1,1%,-8%,-4%,4%,0%
COC(=O)c1cnc2c(C(F)(F)F)cccc2c1OC,-6%,1%,-1%,16%,?
Cc1sc(NC(=O)Cc2ccc3c(c2)OCO3)nc1-c1ccc2c(c1)CCN2C(=O)c1ccccc1F,4%,8%,18µM*,?,8.2µM*
CCOc1ccccc1NC(=O)CN(c1ccc(C)cc1)S(=O)(=O)c1c(C)n[nH]c1C,0%,5%,?,9%,?
O=C(c1cccc([N+](=O)[O-])c1)N1CCN(c2ccc(N3CCOCC3)nn2)CC1,·,-7%,6%,·,-4%
O=S(=O)(/N=C(/Nc1nc2ccccc2s1)c1ccccc1)c1ccccc1,·,1%[56.1 µM],4%,·,0%
Cc1cc(-n2c(C)nc3ccccc3c2=O)ccc1NC(=O)c1cccc([N+](=O)[O-])c1C,·,8%,13µM*,·,6.5µM*
Cc1c(C(=O)OC2CCC(C)CC2)[nH]c2c1C(=O)CC(c1ccc(N(C)C)cc1)C2 (stereo not given),·,2%,-19%,·,-16%
COC(=O)c1ccc(C(NC(=O)OCc2ccccc2)/C(F)=C/[C@@H](C)C(=O)NCc2ccc(OC)c(OC)c2)cc1 (stereo not given in full),?,3%,23µM*,-3%,?
CC1=C(C(=O)OCc2ccc3c(c2)OCO3)C(c2cccc([N+](=O)[O-])c2)NC(=O)N1 (stereo not given),-12%,0%,?,16%,?
COc1cccc(/C=C2\C(=O)N(c3cccc(C)c3)C(=O)c3ccccc32)c1,?,-3%,26µM*,?,?
CCOC(=O)N1CCN(C(=O)C2CCCN(S(=O)(=O)c3ccc(C)cc3)C2)CC1 (stereo not given),-8%,3%,?,-24%,16µM*
COc1ccc(-c2cc(C(=O)N3CCCCC3)c3ccccc3n2)cc1OC,-4%,0%,?,?,-50%
CC(C)OCCCN1C(=O)c2[nH]nc(-c3ccccc3O)c2C1c1ccccc1F (stereo not given),·,7%,13µM*,·,13µM*
O=S(=O)(c1cccc(F)c1)N1CCN(Cc2ccc3c(c2)OCO3)CC1,-5%,4%,-15%,23%,-22%
Cc1ccc([N+](=O)[O-])cc1NC(=O)c1ccc(C(C)(C)C)cc1,?,7%,?,?,13µM*
CCC(Sc1nnc(-c2ccc(OC)c(OC)c2)c(-c2ccc(OC)c(OC)c2)n1)C(=O)NC1CCCC1 (stereo not given),·,5%,16µM*,·,?
O=C(CSc1ccc(Cl)cc1)Nc1nnc(-c2cccc([N+](=O)[O-])c2)s1,?,1%,?,10µM*,?
O=C(C1CCC1)N(CCc1ccccc1)Cc1nc2ccccc2c(=O)[nH]1,7.9µM*,-3%,?,1.8µM*,?
O=C(Nc1cccc(-c2nc3ncccc3o2)c1)c1cc2ccccc2o1,-1%,-5%,21µM*,-6%,23µM*
COc1ccc(OC)c(-n2c(C)cc(C=O)c2C)c1,-18%,9%,-4%,-13%,-17%
Cc1cccc2nc(-c3cccnc3)c(Nc3ccc(C(C)C)cc3)n12,·,0%,?,·,16µM*
SMILES,VP16 counter,TDP1 block,TDP1 cell CPT,RORgamma inh,DT40 TDP1 no CPT
CN(CC(=O)Nc1ccc(Cl)c(C(F)(F)F)c1)C(=O)CCNC(=O)c1ccco1,·,5%,?,·,?
O=C(Nc1ccc(Cl)cc1)c1nc[nH]c1C(=O)Nc1ccccc1F,·,·,?,·,15µM*
C[C@@H]1CCCCO[C@@H](CN(C)Cc2ccc(Cl)c(Cl)c2)[C@@H](C)CN([C@H](C)CO)C(=O)c2cc(NC(=O)Nc3ccccc3)ccc2O1,·,·,23µM*,·,21µM*
NC(=O)[C@H]1CC2(CC(c3cccc(NC(=O)COc4ccc(Cl)cc4)c3)=NO2)CN1C(=O)[C@H]1CCC(=O)N1 (stereo not given in full),3%,6%,0%,-16%,-34%
CC1CCc2c(sc3ncnc(SCC(=O)Nc4ccc(C(=O)O)cc4)c23)C1 (stereo not given),-1%,·,2%,-15%,-10%
CCOc1ccc(NC(=O)CSc2oc(-c3ccco3)nc2S(=O)(=O)c2ccc(C)cc2)cc1,·,9%,?,·,?
COc1ccc(N2CCN(C(=O)CC(C)S(=O)(=O)c3ccc4c(c3)NC(=O)CO4)CC2)cc1 (stereo not given),-27%,1%,15µM*,?,13µM*
O=C(Nc1ccccc1)C1=C[C@@H](C2CC2)C[C@@H](OCCCCO)O1,-5%,5%,-24%,30%,-11%
COc1ccc(C2=C(Nc3ccc(Br)c(C)c3)c3ccccc3C2=O)cc1,·,12%,7.3µM*,·,12µM*
Cc1cccn2c(=O)c(/C=C(\C#N)C(=O)NC3CCS(=O)(=O)C3)c(N3CCC(C)CC3)nc12 (stereo not given),-2%,7%,?,-6%[10 µM],?
COc1ccc(Cl)cc1C(=O)NNC(=S)NC(=O)c1ccc(F)c(F)c1,11µM*,·,-14%,7.1µM*,?
Cc1cc(C)c(S(=O)(=O)N2CCCC(C(=O)NC3CC3)C2)c(C)c1 (stereo not given),3%,1%,-23%,-19%,-30%
Cc1ccc(Oc2ccccc2/C=N/O)cc1,-5%,2%,12µM*,-24%,21µM*
O=C(C1CC=CCC1)N1CCN(S(=O)(=O)c2ccc(F)cc2)CC1 (stereo not given),·,-3%,7%,·,-1%
COc1ccc(C(C)=O)cc1COc1cccnc1[N+](=O)[O-],0%,·,?,-32%,16µM*
CCc1cccc(NC(=O)c2cc3c(=O)n(Cc4ccccc4)ccc3nc2C)c1,·,7%,?,·,?
COc1ccc(-n2c(SCC(=O)NCc3ccc(C)cc3)nc3n[nH]c(C)c3c2=N)cc1,·,6%,6.5µM*,·,4.1µM*
COc1ccc2[nH]c(=O)c(CN(Cc3ccccc3OC)Cc3nnnn3CC3CCCO3)cc2c1 (stereo not given),-24%,10%,23µM*,-33%,?
CC1Cc2ccccc2N1C(=O)c1cc2c(=O)n3ccccc3nc2n1C (stereo not given),-7%,2%,12µM*,19%,?
CCCCOc1ccc(S(=O)(=O)Nc2ccc(-c3ccc(N4CCCCC4)nn3)cc2)cc1,·,-4%,15µM*,·,21µM*
CCN(CC)S(=O)(=O)c1ccc(NC(=O)CCc2c(C)nc3cc(-c4ccc(Cl)cc4)nn3c2C)cc1,·,6%,4.6µM*,·,3.7µM*
COc1ccc(-c2nc3nc(C)cc(Nc4cccc(C(F)(F)F)c4)n3n2)cc1,·,·,2%,·,-17%
